Data taken from PubChem BioAssay AID1508600 (Functional Genomics Laboratory (NCATS/FGL), 2020).
Out of some 53,000 sequences screened, about 3,700 (7%) were called active.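 The calls were made as follows: active = gene knockdowns whose robust z-score for IL-1 alpha signal is at least 2 or at most -2, so actives lie on both sides; inactive = the rest.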 Many of the other results were omitted from the sample, so actives are more common in it than they were.

test: Components of the Cytosolic LPS Sensing Pathway: Gene Identification via Genome-wide siRNA Screen; settings: RAW264.7 macrophages, IL-1a HTRF, actives lie on both sides, screened at 100 nM (by protocol), cells primed 5 h with Pam3CSK4 first;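 also: robust z of the log signal after scaling to non-targeting control siRNA wells of the plate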
Procedure, shortened: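 Knockdown: 100 nM siRNA, 48h, RAW264.7. Stimulation: Pam3CSK4 5 h, then LipidA via TransIT-TKO 24 h. Output: supernatant IL-1a HTRF, negative-control-normalized, log robust z-score; viability by CellTiter-Glo.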

z-score, active:
GGCUGAGGUUCGAGUGUAUTT against Rps6ka4 3.51, GGGUUUCUUGAUUCUGACCTT against Ccl5 -2.33, CCUUUGAACCUCUAACUUUTT against Xpnpep1 3.62, GACAAGUUCUCAAGUAUCCTT against 1110006O24Rik -2.02, CGGGCUGAUUCAACUGGUGTT against Kif1b 3.64, GGAAGGAUAUGAGAAUUUCTT against Nt5c3 2.51, GGAAGUGUGAACUUCAUCATT against Zdhhc6 2.78, GCCAUUCAAAAAUCAGCCGTT against Ddi2 -2.02, GCUGAAAUCCAGGAUAGAGTT against Zw10 -2.03, GCCGUUUGUACCUUGUCAGTT against 4933430I17Rik -3.01, GGAGAAGGAUUAUACCAGUTT against Rfesd 2.2, CGUGGAGAGAUCAAUCCCGTT against Adad1 -2.01, CCUGUUUAGCAUCUGGGAGTT against Gpr1 6.24, CCACAGUACGCUGAAAUCCTT against Morf4l1 -2.27, GGUUGUCGCCAGAAUCAAGTT against Slc9a3r2 2.28, GGCAUCAUAAAGCCAGGCATT against Sybu -2.42, GAGUUGGCUCGAAACUGCCTT against Fbxl15 3.54, GCGUGGAAGGUCUGAACACTT against Arfgap3 4.18, GCAAAAUUAUCAGUGAGGATT against Nt5c3b -2.54, GGCCUCCAAUAAAGCUCAGTT against Ttc28 -2.07

z-score, inactive:
GGAUAUUGGUGGCACUUUATT against Med6 -0.315, GGACCUUUCUGAAGUCCAATT against Ahsp -0.0978, CGGACUCAGUCAUCAUUGCTT against Atf7 -1.46, CGAAGAUUACCUUUCAAGATT against St6galnac3 0.371, GCACUUUGACAUUUUGGUATT against Arl4c -0.0352, GGAUGAUUCAUUCAGUGAUTT against Adcy9 0.918, GGACAAAUGGGUAUUAUCUTT against Phxr4 -1.01, CGCCACUGCUUUGAUUACUTT against Coa5 -1.51, CGUAGUCGAUUCAGGAGAGTT against Gm10439 -0.356, GCUUGUCAAGUUUGUGAGCTT against Sec14l4 -0.0652, GGAUGAGAAGAAAGAAGAUTT against Srrt -1.36, CCAGAAAACCAAACAACAGTT against Olfr1357 0.287, GCAACAUCCAGGCUUGCCUTT against Tmem107 -0.874, CCAGUGGUAUGAGGUUGAATT against Cpne3 0.238, GGCCAAGAAAAACUACUAUTT against Kcnk5 -0.706, GGACAAGAAGCAUCUUUCATT against Smpdl3a -1.16, GGUAUUUAUGAAGCACACATT against Clcn3 0.451, GGAAGAAAAGGCUUCUCUUTT against Ube3c -0.00788, GGCUGCUGUCAUUAUUUGUTT against Terf2 -0.768, CGCAUUUCGAAUAAAGACATT against Mettl22 -0.546, GCCUUAAUGCUUCAAGGUGTT against Hspd1 0.021, GGAGAAAAGAGUUUGCCCGTT against Wfdc12 -0.329, GCUUUGAGACCUAAUGAUGTT against 1810024B03Rik -0.469, GGGUAUAGAGUCAAUCUGATT against Gfm2 -0.381, GGAGAACUUCCUAUACUAUTT against Apobec2 0.448, GGCUGUCCAACAAGCAGAGTT against Plekhm3 0.163, GCUAUAAUGCUGGAGUCAATT against P3h2 0.27, GGAAGAGGUGAAUGAUAAATT against Bmi1 1.51, CCACGUCCUCUACUUGUAUTT against Nmbr -0.813, GGGAUGCUGUAGAUGGAAUTT against Olfr978 0.0466, GGAACUACAACAGAAACGATT against Cep131 -1.42, GGAGGUUGCUACAUGGUUATT against Amz1 -0.644, CGAGCACCUAUUCAUCAUATT against Tdo2 0.889, GGACUUAACUAGUUGACAATT against Pclaf -1.06, GCAGUUUUGGGCAAUACCUTT against Olfr358 1.22, GCUGCUUUGGGCACAAGAUTT against Nppb 0.428, GCAGGUUGCUAUGCAUAUGTT against 9930038B18Rik 0.722, GCAGAUGUAAAUAGCAAAATT against Apc 0.955, GGCCAUUGAGUGCUCCUACTT against Dhcr7 -0.113, GGUAUCAUUUACUUUGAACTT against Gtf2f2 -0.0825, GGGACAAUAAAACCAACACTT against Ulk4 -1.04, GGUUAAUCUUAACAACAUCTT against Tmod1 0.266, GGAUUAAUUAAUACUUGGCTT against Rps9 0.986, GGGAUUUUGAGUUUGAUGCTT against Zc3h10 -1.03, GGCUGUGAUCUCCUGGCUUTT against Rnft2 -1.46, GCAUUGUCCGAGGUUUAUUTT against Tspan33 0.64, GACACCCUGUGACACCAAGTT against Sprr1b -0.597, GGGUGUCAACCCUUUAGAUTT against C130026I21Rik 0.685, GCCGAUGAUGAGAAACGACTT against Cd2 -0.279, CCUCUCAGAUUUUCACAUATT against Zfp599 1.36, GGCAGAGAUGGUGUUGAUGTT against Col1a2 -0.342, GGAGAAAAUUCAAGUCACCTT against Olfr663 0.215, GGUCACACUUUCUUUGGAATT against Tcf25 0.775, CGACAGUGAAUGCGCUAAGTT against Slc7a9 -0.218, GGAUCUGGACUUAAUGCUCTT against Tfeb -0.383, CCCAGUUGACAGGAGACCATT against Hps6 1.13, GGUUUCUGUCCAGAUAAAATT against Ykt6 -0.535, CCAAGAAUGUUUCCAUGUUTT against Slc12a5 -1.68, GGAUUUCUCUGCCUGUACUTT against Gdpgp1 0.37, GGCAAGUCUGUGUGCAGAUTT against Olfr267 0.579, GCAUCUUAGGCAUUGCUAGTT against Pcna -0.156, GGUGAUGGUGAACAAGAAATT against Lgals9 -0.811, CCCUGGCUGAGUGCUUUGUTT against Olfr199 0.887, CCAUAAAUGAGUCUUCAUUTT against Bnip5 -0.0535, GGAAAGACCACAUUAUUAATT against Orc4 0.0347, GCUCUCUGAAAGAGUAUUGTT against Khdrbs2 0.963, CCACAGGUUACAACAUAAATT against Pign -1.45, GGAAAAAGCGGAAAUUCAGTT against Pgbd5 -0.276, GGCCAUCCAGAAUUACAUGTT against Vash2 1.08, GGAUUCAAACAAUGAGCUCTT against Fam126b 0.9, GGCCCUCUCCAAGUCUAUATT against Pex7 0.7, GCCUCAAUGGCACUCAAAUTT against Mdc1 -0.217, GGACAAUGCUAAUGAGACCTT against Gcsam -0.176, GGAACCUAUUUUUUCGUAUTT against Gen1 -0.322, GCUCGAUCAUGGGCCUAUATT against Crls1 -0.189, CCUGUGAAGUAUAACAUCGTT against Fam234b -0.722, CCAGAUGUCGGCAGAUAACTT against Pold4 0.446, GGAACACGAAUCAUUUAUGTT against Eif4ebp2 0.351, GCGAUUGAUGAAUUUCGACTT against Atp9b 0.616, GCAAUUCCACGUAUGGAUUTT against Olfr652 0.336, GGAAAUUUCAGUCGUAGUATT against Mgat4c 0.642, GCUUAUGUUAAACCAGAGATT against Syt8 0.0449, GGGCAGAUCCUAAUAAGCATT against Irs3 -1.21, GGUGCUGAAGAUGCUGACGTT against Zfp503 -1.46, GGUCAACUCUAAGAUGCUGTT against 9930012K11Rik 1.35, GGCUCUGAACAGCAUUGACTT against Mdfi -0.521, GGUAGACCUUUUGUCACGGTT against Cers2 -0.0497, GCCUGAUACCUUGAAGGAATT against Qpctl -0.382
